In PubChem BioAssay AID1159580 (chemical genetic matrix, 2015):
Hit rate of the full screen: of about 5,500 compounds, about 2,000 (36%) were called active. About 18% were inconclusive and are not listed. The list shows a part of the results. Values without a mark were called inactive. Cut-off read from the data, not from the text of the source: active = normalized growth mostly below about 0.91 (no sharp cut-off); inconclusive = no clear call, values can overlap the other calls; inactive = mostly above about 0.92.

Test: chemical genetic growth profiling, strain panel (AID 1159580);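 note: tested at 20 µM; growth read once vehicle control cultures reached saturation at 30 °C; 1 = growth at the plate median or of vehicle wells; lower values mean less growth of the strain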
Conditions: S. cerevisiae deletion strains, growth OD
[1] = locus YDL101C, strain DUN1, stronger effect = lower value
[2] = locus YHR030C, strain SLT2, stronger effect = lower value

With `CC(C)(O)C#Cc1ccc(/C=N\Nc2c(Cl)cc(Cl)cc2Cl)cc1` the normalized growth (locus YAR019C, strain CDC15, stronger effect = lower value) was 0.982, the normalized growth (locus YBL105C, strain PKC1, stronger effect = lower value) was 0.982 and the normalized growth (locus YBR135W, strain CKS1, stronger effect = lower value) was 0.962. For the same molecule, the normalized growth (locus YBR136W, strain MEC1, stronger effect = lower value) was 0.979, the normalized growth (locus YBR160W, strain CDC28, stronger effect = lower value) was 0.969 and the normalized growth (locus YDL017W, strain CDC7, stronger effect = lower value) was 0.982. For the same molecule, the normalized growth (locus YDL028C, strain MPS1, stronger effect = lower value) was 0.973, the normalized growth [1] was 0.986 and the normalized growth (locus YDL108W, strain KIN28, stronger effect = lower value) was 0.968. The normalized growth (locus YDL132W, strain cdc53, stronger effect = lower value) was 0.969, the normalized growth (locus YDL214C, strain PRR2, stronger effect = lower value) was 0.881 and the normalized growth (locus YDR052C, strain DBF4, stronger effect = lower value) was 0.978. The normalized growth (locus YDR054C, strain cdc34, stronger effect = lower value) was 0.963, the normalized growth (locus YDR226W, strain ADK1, stronger effect = lower value) was 0.978 and the normalized growth (locus YDR477W, strain SNF1, stronger effect = lower value) was 0.773. The normalized growth (locus YER123W, strain YCK3, stronger effect = lower value) was 0.86, the normalized growth (locus YER133W, strain GLC7, stronger effect = lower value) was 0.862 and the normalized growth (locus YFL009W, strain cdc4, stronger effect = lower value) was 0.975. It also gave a normalized growth (locus YFL029C, strain CAK1, stronger effect = lower value) of 0.973, a normalized growth (locus YFR003C, strain YPI1, stronger effect = lower value) of 0.978 and a normalized growth (locus YFR019W, strain FAB1, stronger effect = lower value) of 0.848. It also gave a normalized growth (locus YFR028C, strain CDC14, stronger effect = lower value) of 0.976, a normalized growth (locus YGR040W, strain KSS1, stronger effect = lower value) of 0.833 and a normalized growth (locus YGR052W, strain FMP48, stronger effect = lower value) of 0.769. The normalized growth (locus YGR092W, strain DBF2, stronger effect = lower value) was 0.746, the normalized growth [2] was 0.354 (active) and the normalized growth (locus YHR079C, strain IRE1, stronger effect = lower value) was 0.668. For the same molecule, the normalized growth (locus YHR082C, strain KSP1, stronger effect = lower value) was 0.591 (active), the normalized growth (locus YHR205W, strain SCH9, stronger effect = lower value) was 0.832 and the normalized growth (locus YIL147C, strain SLN1, stronger effect = lower value) was 0.973. For the same molecule, the normalized growth (locus YJL095W, strain BCK1, stronger effect = lower value) was 0.341 (active), the normalized growth (locus YJL157C, strain FAR1, stronger effect = lower value) was 0.886 and the normalized growth (locus YJR016C, strain ILV3, stronger effect = lower value) was 0.973. It also gave a normalized growth (locus YJR066W, strain TOR1 (second series), stronger effect = lower value) of 0.86, a normalized growth (locus YJR066W, strain TOR1, stronger effect = lower value) of 0.728 and a normalized growth (locus YKL048C, strain ELM1, stronger effect = lower value) of 0.93. It also gave a normalized growth (locus YKL067W, strain YNK1, stronger effect = lower value) of 0.893, a normalized growth (locus YKL101W, strain HSL1, stronger effect = lower value) of 0.765 and a normalized growth (locus YKL193C, strain SDS22, stronger effect = lower value) of 0.974. The normalized growth (locus YKL203C, strain TOR2, stronger effect = lower value) was 0.838, the normalized growth (locus YLR113W, strain HOG1, stronger effect = lower value) was 0.574 (active) and the normalized growth (locus YML070W, strain DAK1, stronger effect = lower value) was 0.707. The normalized growth (locus YMR001C, strain CDC5, stronger effect = lower value) was 0.974, the normalized growth (locus YMR205C, strain PFK2 (second series), stronger effect = lower value) was 0.925 and the normalized growth (locus YMR277W, strain FCP1, stronger effect = lower value) was 0.971. It also gave a normalized growth (locus YNL006W, strain LST8, stronger effect = lower value) of 0.984, a normalized growth (locus YNL020C, strain ARK1, stronger effect = lower value) of 0.758 and a normalized growth (locus YNL161W, strain CBK1, stronger effect = lower value) of 0.98. For the same molecule, the normalized growth (locus YNL183C, strain NPR1, stronger effect = lower value) was 0.728, the normalized growth (locus YNL207W, strain RIO2, stronger effect = lower value) was 0.981 and the normalized growth (locus YNL222W, strain SSU72, stronger effect = lower value) was 0.979. It also gave a normalized growth (locus YNL307C, strain MCK1 (second series), stronger effect = lower value) of 0.768, a normalized growth (locus YOL078W, strain AVO1, stronger effect = lower value) of 0.978 and a normalized growth (locus YOL136C, strain PFK27, stronger effect = lower value) of 0.904. The normalized growth (locus YOR061W, strain CKA2, stronger effect = lower value) was 0.73, the normalized growth (locus YOR119C, strain RIO1, stronger effect = lower value) was 1.03 and the normalized growth (locus YOR231W, strain MKK1, stronger effect = lower value) was 0.708. The normalized growth (locus YOR329C, strain SCD5, stronger effect = lower value) was 0.983, the normalized growth (locus YPL031C, strain PHO85, stronger effect = lower value) was 0.709 and the normalized growth (locus YPL153C, strain RAD53, stronger effect = lower value) was 0.85. For the same molecule, the normalized growth (locus YPL204W, strain HRR25, stronger effect = lower value) was 0.839, the normalized growth (locus YPL209C, strain IPL1, stronger effect = lower value) was 0.979 and the normalized growth (locus YPL256C, strain CLN2, stronger effect = lower value) was 0.766 (active). The normalized growth (locus YPR025C, strain CCL1, stronger effect = lower value) was 0.972, the normalized growth (locus YPR106W, strain ISR1, stronger effect = lower value) was 0.977 and the normalized growth (locus YPR111W, strain DBF20, stronger effect = lower value) was 0.962. It also gave a normalized growth (strain NNK1, stronger effect = lower value) of 0.972 and a normalized growth (strain TSCII, stronger effect = lower value) of 0.977.

`CC(C)(O)C#Cc1ccc(/C=N\O)cc1` gave a normalized growth (locus YAL013W, strain DEP1, stronger effect = lower value) of 1.01, a normalized growth (locus YBR229C, strain ROT2, stronger effect = lower value) of 0.996 and a normalized growth [1] of 0.99. For the same molecule, the normalized growth (locus YDL134C, strain PPH21, stronger effect = lower value) was 0.981, the normalized growth (locus YDR150W, strain NUM1, stronger effect = lower value) was 0.938 and the normalized growth (locus YEL061C, strain CIN8, stronger effect = lower value) was 0.984. It also gave a normalized growth (locus YGR078C, strain PAC10, stronger effect = lower value) of 1.03, a normalized growth [2] of 1 and a normalized growth (locus YHR087W, strain rtc3, stronger effect = lower value) of 0.988. The normalized growth (locus YJR043C, strain POL32, stronger effect = lower value) was 1.02, the normalized growth (locus YJR075W, strain HOC1, stronger effect = lower value) was 0.992 and the normalized growth (locus YKL190W, strain CNB1, stronger effect = lower value) was 1. It also gave a normalized growth (locus YLR039C, strain RIC1, stronger effect = lower value) of 0.991, a normalized growth (locus YLR058C, strain SHM2 (second series), stronger effect = lower value) of 1.01 and a normalized growth (locus YLR085C, strain ARP6, stronger effect = lower value) of 0.939. For the same molecule, the normalized growth (locus YLR262C, strain YPT6, stronger effect = lower value) was 0.968, the normalized growth (locus YML094W, strain GIM5, stronger effect = lower value) was 0.975 and the normalized growth (locus YMR219W, strain ESC1, stronger effect = lower value) was 0.987. It also gave a normalized growth (locus YMR263W, strain SAP30, stronger effect = lower value) of 0.962, a normalized growth (locus YNL128W, strain TEP1, stronger effect = lower value) of 0.998 and a normalized growth (locus YNL153C, strain GIM3, stronger effect = lower value) of 1. It also gave a normalized growth (locus YNL298W, strain CLA4 (second series), stronger effect = lower value) of 0.977, a normalized growth (locus YNL322C, strain KRE1, stronger effect = lower value) of 0.992 and a normalized growth (locus YNR030W, strain Alg12, stronger effect = lower value) of 1. For the same molecule, the normalized growth (locus YPL055C, strain LGE1, stronger effect = lower value) was 0.936, the normalized growth (locus YPL241C, strain CIN2, stronger effect = lower value) was 0.959 and the normalized growth (locus YPR135W, strain CTF4, stronger effect = lower value) was 0.994.
